A selection: hits, their analogues and other compounds. The true share with any hit is near 3.4%.
MITF inh: blocks human microphthalmia-associated transcription factor. O75030. AlphaScreen MITF homodimerization, bead proximity signal. inhibition, % at 2.6 µM. hit rate 0.91% among 650,000. AID 1259374; in the data active = inhibition above about 50%;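 also: 0% = vehicle wells with protein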
GPR151 activ: human GPR151 activation. activation, % at 11.2 µM. Q8TDV0. PathHunter beta-arrestin GPR151 cells, luminescence. hit rate 1% among 650,000; in the data active = activation above about 4.9%;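 also: 0% = median of compound wells and 100% = cells with positive control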
Target sequence (Q8TDV0 whole entry, looked up): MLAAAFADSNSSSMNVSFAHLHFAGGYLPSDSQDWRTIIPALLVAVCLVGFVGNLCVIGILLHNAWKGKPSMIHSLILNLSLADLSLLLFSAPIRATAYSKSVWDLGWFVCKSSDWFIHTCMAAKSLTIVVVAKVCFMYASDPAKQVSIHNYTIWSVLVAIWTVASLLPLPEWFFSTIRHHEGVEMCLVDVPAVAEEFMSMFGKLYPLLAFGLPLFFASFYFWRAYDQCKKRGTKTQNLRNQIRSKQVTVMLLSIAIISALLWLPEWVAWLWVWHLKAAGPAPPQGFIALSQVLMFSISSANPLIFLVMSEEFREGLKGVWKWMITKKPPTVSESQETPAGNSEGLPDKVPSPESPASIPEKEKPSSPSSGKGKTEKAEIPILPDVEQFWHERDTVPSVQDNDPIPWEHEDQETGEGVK
FBW7 act: human FBW7 E3 ligase activation, primary screen. AlphaScreen FBW7–phospho-cyclin E peptide binding, activator screen. normalized activity (activation), % at 26.1 µM. hit rate 0.13% among 650,000; in the data active = normalized activity above about 1.9%;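 also: purified mutant Fbw7 with reduced substrate affinity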
TEAD-YAP block: TEAD-YAP interaction inhibition; inhibition, % at 9.12 µM; HEK-TIYL cells, TEAD-Gal4/YAP UAS-luciferase luminescence; hit rate 1.4% among 640,000; in the data active = inhibition above about 32%;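 also: 0% = median of test compound wells and 100% = reference inhibitor wells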
MITF inh conf: human MITF inhibition, confirmation; shares compounds with MITF inh; AlphaScreen MITF homodimerization, biotin/His-MITF beads; inhibition, % at 2.6 µM; hit rate 16% among 4,700;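 active = inhibition above a cutoff derived from the DMSO control wells, cut at about 28% in these data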;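 also: 0% = MITF dimer wells with DMSO only; inhibitors lower the bead chemiluminescence by keeping MITF from dimerizing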
AS interf DR: optically interferes with AlphaScreen signal in dose response. hit rate 6% among 480. IC50, µM. AlphaScreen optical interference counterscreen, cell-free. shares compounds with MITF inh. AID 1259373; call rule not given here
AS interf ctr: counter-screen: compounds optically interfering with AlphaScreen | hit rate 7.6% among 4,700 | inhibition, % at 2.6 µM | AID 1259376 | shares compounds with MITF inh | LysRS AlphaScreen counterscreen, signal interference, triplicate;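 active = inhibition above a cutoff derived from the DMSO control wells, cut at about 30% in these data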
Active calls of the source: *; · = not tested or not shown.

SMILES	MITF inh	GPR151 activ	FBW7 act	TEAD-YAP block	MITF inh conf	AS interf ctr	others
O=C1c2cccnc2C(=O)N1c1ccccc1	70*	0	0	-10	-16	18
CN(C)CCCN(CCCN(C)C)Cc1ccc(C(F)(F)F)cc1	54*	0	0	-2	-9	0
CN=c1scc(-c2cccc(Br)c2)n1/N=C/c1ccncc1	25	2	0	-62	·	·
CCN1CCN(CCOc2cc(C)ccc2Cl)CC1	72*	1	-1	1	8	17
CC(=O)NNC(=O)CSc1nnnn1C1CCCCC1	76*	-1	0	-5	7	15
Cc1csc(NC(=O)CSc2nnc(-c3cccnc3)n2-c2cccc(C)c2C)n1	-4	0	0	13	·	·
CN(C)CCN(C)Cc1ccc(N(C)C)cc1	45	1	0	13	·	·
C=CCn1c(C)nnc1SCC(=O)NCC12CC3CC(CC(C3)C1)C2	21	-3	0	-7	·	·
COc1cc(/C=C2/NC(=O)NC2=O)cc(Br)c1OCc1ccccc1F	-4	-1	0	4	·	·
CCCCn1c(=O)n(-c2ccc(OC)cc2)c(=O)c2c3c(sc21)CN(C(C)=O)CC3	-9	-1	0	14	·	·
CCCCC(=O)Nc1sc(C(C)=O)c(C)c1C(=O)OCC	-6	-1	0	10	·	·
COc1cc(CN2CCN(Cc3ccco3)CC2)cc(OC)c1	83*	1	0	3	4	20
O=C(O)CCCNC(=O)/C=C/c1ccco1	62*	1	0	3	59*	3	AS interf DR=>6.5
O=c1c2ccccc2nc(SCc2ccc(Cl)cc2)n1Cc1ccc2c(c1)OCO2	-3	0	0	-5	·	·
COCCNCCOc1c(C)cccc1C(C)(C)C	80*	1	0	4	8	6
CCC(=O)NCc1nc2ccccc2n1Cc1ccc(C)cc1	5	1	0	12	·	·
C=CCc1ccccc1OCCNCCOC	52*	-2	0	2	7	7
Cc1ccc(C2=CC(c3ccc(C)cc3)n3ncnc3N2)cc1 (configuration not stated)	-6	-1	0	-45	·	·
O=C(c1ccccc1Cl)N1CCN(c2nc3ccccc3s2)CC1	-4	0	0	-4	·	·
NC(=O)c1sc2nc3c(c(-c4ccco4)c2c1N)CC/C3=C\c1ccco1	117*	-2	0	1	110*	90*
CS(=O)(=O)NCCSc1nnnn1-c1ccccc1	55*	1	0	7	4	11
COc1ccc(C2(NC(=O)c3ccc(=O)[nH]n3)CCCCC2)cc1	0	-2	0	-11	·	·
CCOC(=O)c1c(NC(=O)CC)sc2c1CC(C)(C)OC2	-2	-1	0	-4	·	·
CCCCCCN(CCCCCC)CC(=O)Nc1c2c(nc3ccccc13)CCC2	71*	1	0	-3	21	17
CCc1ccccc1-n1cnc2cc(C(=O)NCCCOC)ccc21	-15	1	0	-3	·	·
SMILES	MITF inh	GPR151 activ	FBW7 act	TEAD-YAP block	MITF inh conf	AS interf ctr	others
COc1cccc(C2(NC(=O)c3cc(CN4CCOCC4)c(C)o3)CCCC2)c1	21	-1	0	0	·	·
C=CCNCCOCCOc1c(C)cccc1C(C)(C)C	68*	-1	0	-8	-7	-6
CC(=O)c1cccc(-c2nc3ncnc(NCCN4CCOCC4)c3[nH]2)c1	3	2	0	0	·	·
CN(C)c1cc(NC(=O)CNC(C)(C)C)c(O)c2c1C[C@H]1C[C@H]3[C@@H](N(C)C)C(=O)C(C(N)=O)=C(O)[C@@]3(O)C(=O)C1=C2O	78*	1	0	-3	60*	-4	AS interf DR=>6.5
Clc1ccc(OCCCn2cncn2)cc1Cl	63*	2	0	6	14	7
CC1(c2ccccc2Cl)NC(=O)N(Cc2ccccc2C#N)C1=O (configuration not stated)	-17	3	0	11	·	·
CCOC(=O)c1c(NC(=O)c2c(-c3ccccc3)noc2C)sc(C(=O)N(CC)CC)c1C	-6	-1	0	-9	·	·
Nc1cc(Br)cnc1N	78*	0	0	-18	80*	9	AS interf DR=>8.6
COc1ccc(CCN2CCc3nc4ccncc4cc3C2)cc1	51*	1	1	2	23	34*
O=c1[nH]c(/C=C/c2ccco2)nc(O)c1[N+](=O)[O-]	83*	0	-1	2	67*	-7	AS interf DR=>6.5
Cc1cc2oc3c(c(=O)c2cc1C)C(c1cccnc1)N(CCCN(C)C)C3=O (configuration not stated)	83*	-1	0	-4	-7	-4
CCn1c2ccccc2c2cc(CN3CCN(C(=O)c4c(OC)cccc4OC)CC3)ccc21	40	-1	0	-6	·	·
N#CC1=C(N)Oc2c(sc3ccccc23)C1c1ccc(Cl)cc1Cl (configuration not stated)	6	0	0	-1	·	·
Cc1cccc(CN2CCN(Cc3ccccn3)CC2)c1	72*	-1	0	3	6	20
COc1ccc(CCNc2cc(N3CCN(C(=O)c4ccc(Br)cc4)CC3)ccc2[N+](=O)[O-])cc1OC	-7	-1	0	-3	·	·
COc1ccc(CN2CCN(C(=O)c3cc(OC)c(OC)c(OC)c3)CC2)cc1Br	52*	-2	1	-4	6	2
O=[N+]([O-])c1ccccc1Oc1ccc(Cl)cc1Cl	8	2	0	-2	·	·
Cc1ccc(CNC(=O)C2CCN(Cc3ccc(F)cc3)CC2)cc1	37	0	0	3	·	·
CCN1CCN(CC(=O)NCc2ccccc2OC)CC1	99*	-1	0	-6	3	13
COc1ccccc1C(=O)NC1(C(F)(F)F)NC(=O)N(c2ccccc2)C1=O (configuration not stated)	88*	0	0	5	8	11
CC1CCCC(NC(=O)C2N(Cc3ccc(Cl)cc3)C(=O)C3C(C(=O)Nc4ccc(Cl)cc4)C4C=CC32O4)C1C (configuration not stated)	4	0	0	-3	·	·
CCOC(=O)c1cnc2c(OC)cccc2c1NCC1CCCN1CC (configuration not stated)	-12	1	0	6	·	·
Cc1cc(C)n(CCCNCC(O)COCc2ccccc2)n1 (configuration not stated)	38	0	0	5	·	·
O=C(NCc1cccnc1)C1CCN(CC2CC=CCC2)CC1 (configuration not stated)	63*	1	0	0	11	15
OC1CCN(Cc2ccc3c(c2)OCO3)CC1	35	-1	0	1	·	·
CC1CN(CCOc2ccc(F)cc2)CC(C)O1 (configuration not stated)	53*	2	0	-6	0	-4
O=C(COc1ccc([N+](=O)[O-])cc1)Nc1cc(C(F)(F)F)ccc1N1CCOCC1	-14	1	0	-12	·	·
CCOC(=O)C1CCN(Cc2nc3ccc(Cl)cc3n2CCO)CC1	72*	1	0	-3	8	14

High-throughput results deposited in PubChem by The Scripps Research Institute Molecular Screening Center.
